Screening data as filed in PubChem.
The full list was thinned out, with hits kept by preference.
Cruzain inh noDet = blocks cruzain activity in detergent-free assay; P25779; purified cruzain, Z-FR-AMC fluorescence, no detergent; Potency, µM, inactives show max response, negative = inhibition, most hits filed as inhibitors; 200,000 compounds, 2.3% hits; AID 1476;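 further: plate controls were enzyme without inhibitor for no effect and buffer without enzyme for full effect; nearly all actives have a fitted effect of over 40% in size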
Target sequence (P25779 123-467 limits assumed): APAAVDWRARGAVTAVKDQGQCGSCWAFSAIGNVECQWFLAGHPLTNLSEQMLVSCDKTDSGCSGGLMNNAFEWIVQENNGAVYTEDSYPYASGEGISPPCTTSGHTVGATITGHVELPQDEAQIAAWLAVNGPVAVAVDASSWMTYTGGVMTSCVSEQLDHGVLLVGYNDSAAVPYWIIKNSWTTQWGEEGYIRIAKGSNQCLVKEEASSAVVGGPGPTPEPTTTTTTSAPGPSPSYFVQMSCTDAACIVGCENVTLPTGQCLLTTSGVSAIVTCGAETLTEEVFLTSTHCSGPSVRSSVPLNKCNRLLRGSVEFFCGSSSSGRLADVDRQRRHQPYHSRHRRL
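Purified cruzain at 1.5 nM, pre-incubated 15 min with compound at room temperature in 100 mM sodium acetate pH 5.5, 5 mM DTT, 0.00005% Triton X-100. Reaction started with 2 uM Z-FR-AMC; AMC fluorescence increase over 60 s gives rate.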
NS1 inh = inhibitors of influenza NS1 protein function; Potency, µM (doses to about 46.1 µM), inactives show at the highest dose activity, positive = more growth; 270,000 compounds, 0.4% hits; calls by dose curve; further: actives are rising curves; nearly all actives have a fitted effect of over 50% in size
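Growth recovery, yeast-based: influenza A NS1 expressed in S. cerevisiae causes slow growth, and suppressors are detected by OD600. The parent strain without NS1 is used as positive control.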
Cruzain Triton = blocks cruzain activity in presence of Triton detergent; P25779; 200,000 compounds, 0.43% hits; Potency, µM, for inactives: max response, negative = inhibition, most hits filed as inhibitors; purified cruzain, Z-FR-AMC fluorescence, 0.01% Triton;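 further: plate controls were neutral wells for no effect and buffer without enzyme for full effect; nearly all actives have a fitted effect of over 40% in size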
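15 min RT preincubation of 1.5 nM cruzain with compound, then 2 uM Z-FR-AMC added; kinetic AMC fluorescence, 60 s delta. Triton X-100 0.01%, pH 5.5.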
Active calls of the source: *; ? = inconclusive; . = no result given. Unless noted, the call rests on the fitted dose curve; in most records, active means well fitted curve in the direction sought with a large enough effect; inconclusive means small, poorly fitted or top-dose-only effect, or another doubt; inactive means no such curve, though single readings can be large; an effect the other way counts as inactive or inconclusive. Potency means the concentration at half of the fitted maximal effect.

SMILES	Cruzain inh noDet	NS1 inh	Cruzain Triton
O=c1cc(CN2CCN(Cc3ccccc3)CC2)c2cc(Cl)ccc2o1	-8%	3%	-4%
COc1ccccc1-c1cc2nc(C)c(CCC(=O)Nc3ccc(Br)c(C)c3)c(C)n2n1	6%	.	-1%
COc1ccc(OC)c(-c2cc(C(=O)Nc3sc4c(c3C#N)CCC(C)C4)c3ccccc3n2)c1 (configuration not stated)	?	12%	1%
O=C(NCc1ccccc1)N1CCc2c(sc3c2CCCC3)C1c1ccccc1 (configuration not stated)	?	.	-2%
Cc1ccc(-c2nnn(CC(=O)NCCC3=CCCCC3)n2)cc1	?	1%	8%
Cc1cccc(S(=O)(=O)c2c(N)n(/N=C/c3ccco3)c3nc4ccccc4nc23)c1	-22%	?	-5%
C=CCOC(=O)N[C@H](/C(C(=O)OC)=C(\C)NCc1ccccc1)c1cccc(F)c1	-8%	.	4%
O=C(c1csnn1)N1CCC2(CC1)CN(c1ccccn1)C2	1%	.	-7%
Cn1c(CS/C(N)=N/N=C/c2ccccc2)c(Br)c(=O)n1-c1ccccc1	32µM*	-24%	?
Cc1ccc(-c2c(C(=O)Nc3ccc(F)c(F)c3)oc(=O)c3ccccc23)cc1	-7%	.	-4%
O=c1oc(-c2ccccc2)nc2c1C1(CCCCC1)Cc1ccccc1-2	25µM*	5%	-1%
COc1ccc(-c2cc(C(=O)Nc3sc4c(c3C#N)CCCC4)c3ccccc3n2)cc1	7.9µM*	6%	-5%
Cc1cc(N2CCN(c3cccc(C(F)(F)F)c3)CC2)n2nc(-c3ccccc3C)nc2n1	4%	.	-1%
CC(NC(=O)c1cc(-c2ccc(O)cc2)on1)c1ccccc1 (configuration not stated)	.	-148%	.
CCCCCCC(=O)Nc1nc(C)c(-c2csc(Nc3ccccc3OC)n2)s1	10µM*	19%	4%
N#C/C(=C\c1cn(-c2ccccc2)nc1-c1cc2ccccc2o1)c1nc2ccccc2[nH]1	7.9µM*	0%	-3%
NC1(P(=O)(O)O)CCCCC1	-3%	-1%	2%
CCOC(=O)C1CCN(S(=O)(=O)c2cc(-c3cc(C)no3)ccc2OC)CC1	5%	.	1%
OC(CN1CCNCC1)Cn1c2ccc(Br)cc2c2cc(Br)ccc21 (configuration not stated)	-2%	.	-9%
Cc1ccc(N(C(=O)Cn2nnc(-c3ccc(C)o3)n2)C(C(=O)NC2CCCC2)c2ccco2)cc1 (configuration not stated)	25µM*	-13%	6%
CC(=O)c1ccc(N2CCN(c3ncnc4onc(-c5ccc(Cl)cc5)c34)CC2)cc1	3.2µM*	.	-16%
COc1cccc(CNC(=O)N2CCc3c(sc4c3CCCC4)C2c2ccc(F)cc2)c1 (configuration not stated)	6.3µM*	.	-2%
CCCCCC(=O)Nc1nc(C)c(-c2csc(Nc3ccccc3OC)n2)s1	13µM*	?	-2%
O=[N+]([O-])c1ccc(N2CCNCC2)cc1NC1CC1	1%	5%	-6%
C=CCNC(=O)c1ccc(-c2nc(-c3ccc(Cl)cc3Cl)cs2)cc1	-15%	13%	4%
SMILES	Cruzain inh noDet	NS1 inh	Cruzain Triton
CCOC(=O)c1sc(NC(=O)COC(=O)CNC(=O)C2CCCCC2)c(C(=O)OCC)c1C	-29%	-4%	2.2µM*
Cc1ccc(S(=O)(=O)Nc2ccc3c(c2)CCC3)cc1	-6%	-36%	-13%
Cc1cc(C)c(-c2csc(NC(=O)COC(=O)c3ccc4c(c3)OCO4)n2)c(C)c1	?	13%	-4%
COCCNc1nc(C)nc2c1nc(-c1ccccc1)n2CCN1CCCC1	-3%	.	-3%
O=c1c2ccccc2c(-c2ccccc2)nn1-c1cc(Cl)ccc1[N+](=O)[O-]	?	16%	-1%
CSc1ccc(Cl)c(C(=O)OCC(=O)NCc2ccco2)c1	3%	-31%	-22%
c1ccc(-c2csc(Nc3ccc4c(c3)OCCO4)n2)cc1	?	6%	-2%
COc1cc2c(cc1NC(=O)CSc1nnnn1-c1ccccc1)oc1ccccc12	32µM*	-33%	4%
COc1ncc2nc(-c3ccccc3)c(=O)n(C3CC3)c2n1	-3%	.	-5%
CCc1nc2cccnc2n1-c1ccc(CC(=O)Nc2cccc(C)c2C)cc1	-5%	.	16µM*
CN(C)CCN1CCc2ccccc21	-10%	-5%	-3%
Cc1ccc(N2C(=O)CSC23C(=O)N(CC(=O)Nc2ccccc2F)c2ccccc23)cc1C (configuration not stated)	?	.	-4%
O=S(=O)(O)c1cc(S(=O)(=O)O)c2c(N=Nc3cccc4ccccc34)c(O)ccc2c1	22%	-3%	3%
O=c1[nH]c2cc(Cl)ccc2c(O)c1-c1ccc(Oc2ccccc2)cc1	10µM*	-9%	2%
Cc1cccc(N=Nc2c(N)n[nH]c2-c2ccc(Cl)cc2)c1	25µM*	15%	-6%
CCOc1ccc(N=Nc2ccc(O)c3ncccc23)cc1	.	4%	.
Cc1c(Cc2ccccc2)c(=O)oc2c(O)c(O)ccc12	.	-3%	.
Cc1ccc(S(=O)(=O)Oc2ccc(/C=C(/NC(=O)c3ccccc3)C(=O)NCCC(=O)O)cc2)cc1	.	9%	.
COc1ccc(NC(=O)CNC(=O)C2CCCCC2)cc1	.	-15%	.
C=CCn1c(=N)c(C(=O)NCCCOC)cc2c(=O)n3ccccc3nc21	25µM*	-5%	32µM*
Cc1ccc(-c2cc(-c3ccccc3)c3c(N)c(S(C)(=O)=O)sc3n2)cc1	?	17%	-8%
COc1ccc(-n2nnnc2SCC(=O)c2ccc3c(c2)OCCO3)c(OC)c1	?	9%	0%
CCOC(=O)C1=C(C)N=c2s/c(=C/c3cccc(OCC(=O)O)c3)c(=O)n2C1c1ccc(F)cc1 (configuration not stated)	.	12%	.
Cc1cc(N=Cc2c(O)n(-c3ccc4c(c3)OCO4)c(=O)c3ccccc23)ccn1	-24%	14%	-9%
CCCn1c(-c2ccc(F)cc2)nc2c(N3CCN(CCn4ccnc4)CC3)nc(C)nc21	2%	.	0%
SMILES	Cruzain inh noDet	NS1 inh	Cruzain Triton
COc1ccc(C(=O)c2c(N)c(-c3nc(-c4ccc5c(c4)OCO5)cs3)c3ccccn23)cc1	?	.	-4%
CC(C)C(=O)NCCc1nc2ccccc2n1CCOc1ccccc1	6%	-12%	-13%
CCCN(CCC)C(=O)SCC	-3%	.	7%
Nc1c(-c2nc(-c3ccc4c(c3)OCO4)cs2)c2ccccn2c1C(=O)c1ccc(Cl)cc1	?	.	0%
O=C1N=C(N2CCN(c3cccc4ccccc34)CC2)S/C1=C/c1cccs1	20µM*	7%	-10%
CC1CN(C(=O)Nc2ccc(C(=O)NCc3cccc(F)c3)cc2)c2ccccc2S1 (configuration not stated)	?	.	-6%
Cc1ccc2c(Cl)cc(Cl)c(OCC(=O)Nc3cccc(S(N)(=O)=O)c3)c2n1	7%	20%	-10%
COc1ccc2c(c1)[N+](=O)C(/C(C)=N/NC(N)=S)=C(C)[N+]2=O	-1%	0%	-7%
CCCCCC(=O)Nc1nc(C)c(-c2csc(Nc3ccccc3OCC)n2)s1	7.9µM*	8%	1%
COc1cccc(OC)c1C(=O)Nc1nc2c(s1)CCc1ccccc1-2	7%	.	0%
COCC(=O)Nc1ccc(N2CCN(c3ccccc3)CC2)c(F)c1	.	0%	.
CSc1ccc(Cl)c(C(=O)NCc2ccco2)c1	20µM*	?	?
COc1cccc(Nc2nc(-c3sc(N)nc3C)cs2)c1	13µM*	-82%	?
